Results from PubChem BioAssay AID1671193 (National Center for Advancing Translational Sciences (NCATS), 2021).
Screen size: about 150,000 compounds; about 180 (0.12%) were called active. Inconclusive results (about 6%) are left out. This is one part of a sample in which actives are shown more often than they occur. Unmarked numbers belong to inactive results. Calls come from the whole dose curve; as a rule, active = well fitted cell-killing curve with a large enough effect; inconclusive = small, poorly fitted or top-dose-only effect, or effect the other way; inactive = flat fitted curve, though single readings scatter.

Test: GF-AFC viability counterscreen for inhibitors of alpha-synuclein gene (SNCA) expression; note: nearly all actives have a fitted effect of over 30% in size
Conditions: HEK-293-SNCA-luc viability, GF-AFC fluorescence, 24 h; series mostly up to 57.1 µM; activity change, negative = cytotoxicity: at the top concentration
Excerpt: Assay Submitter (PI): Daniel R. Scoles Ph.D.
Department of Neurology, University of Utah, Salt Lake City, Utah
Accumulation of alpha-synuclein is a main underlying pathological feature of Parkinson's disease (PD) and alpha-synucleinopathies, for which lowering expression of the alpha-synuclein gene (SNCA) is a potential therapeutic avenue. Using a cell-based luciferase reporter of SNCA expression we performed a quantitative high throughput screen (qHTS) of 155,885 compounds in dose response. The screening assay was generated using genome editing to insert the luciferase gene downstream and in frame of the SNCA gene in HEK-293 cells (1). A viability counterscreen using GF-AFC was used to eliminate cytotoxic and false positive compounds. After in silico analysis (clustering, removal of frequent hitter nuisance chemotypes), inhibitor compounds from the primary screen were selected for follow up and re-tested at 11-doses in the SNCA-luc cells (luciferase and GF-AFC confirmation), and in CMV-luc expressing cell line to flag general transcriptional repressors.
Described herein are the results of the GF-AFC viability counterscreen for SNCA inhibitors; inactivity (no decrease in fluorescence signal, not cytotoxic) is the desired output for this assay.
1. Dansithong, W., Paul, S., Scoles, D. R., Pulst, S. M., and Huynh, D. P. (2015) Generation of SNCA Cell Models Using Zinc Finger Nuclease (ZFN) Technology for Efficient High-Throughput Drug Screening. PLoS ONE 10, e0136930.
SEQUENCE No. (e.g., 1, 2, 3, etc.); […] (e.g., Cells, Incubation, Reagent, etc.); VALUE; DESCRIPTION
1; Cells; 4 uL; Dispense 1500 HEK-293-SNCA-luc cells/well into Greiner 1536-well white / solid bottom tissue culture treated plate. The plate was covered with metal lids with gas-exchange holes.
2; Incubate; 24 hours; Incubate at 37C, 5% CO2, 95% RH.
3; Compounds; 23 nL; Compounds and controls were transferred via a Kalypsys Pin Tool (Wako USA) equipped with a 1536-slotted pin array. The plate was covered with metal lids with gas-exchange holes.
4; Incubate; 24 hours; Incubate at 37C, 5% CO2, 95% RH.
5; Dispense; 1 uL; Dispense Gly-Phe-7-amino-4-trifluoromethylcoumarin (GF-AFC, prepared at 125 uM in PBS) was added. The plate was covered with metal lids with gas-exchange holes.
6; Incubate; 30 min; Incubate at 37C, 5% CO2.
7; Detector; Fluorescence; Measure fluorescence with ViewLux microplate reader (PerkinElmer) equipped with 405/10 excitation and 540/25 emission filters.
8; Dispense; 3 uL; Dispense ONE-Glo ([…]) lucifase detection reagent was added to each well. Plates were covered with metal lids with gas-exchange holes.
9; Incubate; 15 min; Incubate at room temperature.
10; Detector; Luminescence; Measure luminescence with ViewLux microplate reader (PerkinElmer) equipped with clear filters.
NOTES (numbers refer to sequence above)
1; HEK-293-SNCA-luc were cultured and suspended in phenol-red free DMEM (4.5 g/L glucose, 25 mM HEPES, cat #21063 (Thermo)).
3; Compounds were added to the assay plate in an 11-point intra plate dose response, 1:3 titration in DMSO with a final concentration range of […]. Vehicle-only plates, with DMSO being pin-transferred to every well, were inserted at the beginning of screening runs to confirm expected assay performance. Activity was normalized to wells containing medium only (-100% activity, full inhibition) and SNCA-luc cells treated with DMSO vehicle control (0% activity), contained on the same plate as test samples.
10; Signals were analyzed, and dose-response curves were fit using the Hill equation. Compounds in curve classes -1.1, -1.2, -2.1, -2.2 in the SNCA-luc assay were considered active. Compounds were eliminated from further consideration if also active (curve class -1.1, -1.2, -1.3, -1.4, -2.1, -2.2, -2.3, -2.4) in the GF-AFC cytotoxicity assay.

SMILES	activity change, negative = cytotoxicity
COC(=O)[C@@H]1Cc2c([nH]c3ccccc23)[C@H]2C[C@H](NCCNC(C)=O)C[C@@H](c3ccc(C)cc3)N21	-6.82%
COCCN1CCOC2(CCN(Cc3ccc(C(C)C)cc3)CC2)C1=O	-4.8% [at 87.6 µM]
COCCOc1ccc(-c2noc([C@@H]3CCCN3C3CCC3)n2)cn1	-1.78% [at 87.6 µM]
CCc1ccc(NC(=O)Cn2ccn3nc4c(c3c2=O)CCCC4)cc1	2.41%
CCCCN(CC#Cc1ccccc1)C(=O)c1cc(=O)n(C)c(=O)n1C	-8.83%
O=C(NC1CCN(c2ccnc3ccnn23)C1)c1ccccc1F (configuration not stated)	2.27% [at 87.6 µM]
CN(C)Cc1cccc(-c2cc(-c3ccncc3)c3cncn3c2)c1	0.379% [at 87.6 µM]
COc1cccc(-c2cc(-c3nc(-c4ccc5nc[nH]c5c4)no3)[nH]n2)c1	-0.573%
CCOc1ccc(NC(=O)CN(Cc2ccccc2)S(=O)(=O)c2ccc(Cl)cc2)cc1	4.16%
COc1ccc(NC(=O)C2(C)CN(C)Cc3ccc(Nc4cccc(OC)c4)nc32)cc1 (configuration not stated)	-18.7% [at 87.6 µM]
COc1cccc(CNC(=O)c2cn3cc(-c4ccc(C)cc4)sc3n2)c1	5.4%
COc1ccc(CNC(=O)C2CCN(c3cc(C(F)(F)F)nc(C)n3)CC2)cc1	-1.08%
CCOc1ccccc1CN1CCC(Cc2nc(-c3cccnc3)n[nH]2)C1 (configuration not stated)	-0.241%
O=C(NCc1cccc(Cl)c1)C1CCc2nnc(-c3cccc(C(F)(F)F)c3)n21 (configuration not stated)	-23.1%
COc1cccc([C@@H]2CN(C(=O)CCCn3cnnn3)C[C@H]2C(=O)O)c1	6.48%
O=C(c1ccc2c(c1)OCO2)N1CCC2(CC1)NC(=O)N(c1ccccc1)N2	-4.33%
CCOc1ccc(N(Cc2ccccc2)C(=O)c2nc(SCC)ncc2Cl)cc1	-2.22%
O=C(CCc1ccnc(N2CCCC2)c1)N1CCN(c2ccccc2)CC1	0.0928%
O=C(NCc1ccco1)[C@@H]1Cc2nc[nH]c2CN1CCCc1ccccc1	0.221% [at 87.6 µM]

SMILES	activity change, negative = cytotoxicity
CC(NC(=O)c1ccc(OC(F)(F)F)cc1)C(=O)N1CCN(c2ccccn2)CC1 (configuration not stated)	3.19%
CC1=C[C@@H](CNS(C)(=O)=O)[C@H](C(C)C)C[C@H]1Cc1nnc(-c2ccncc2)o1	-8.43% [at 87.6 µM]
Cc1cc(NC(=O)c2ccc3c(c2)N(C)C2CCCCCN2C3=O)ccc1F (configuration not stated)	-3.22% [at 12.5 µM]
NCc1ccccc1-c1cccc(C(F)(F)F)c1	-9.76% [at 87.6 µM]
O=C(NCc1cccc(C(F)(F)F)c1)c1nn(CCOc2ccccc2)c2c1CNCC2	-4.06%
CN1CCC2(CC1)Cc1ccccc1CN(C(=O)c1cccc(Cl)c1)C2	10.6%
COc1ccc(S(=O)(=O)N2C[C@@H]3C[C@H](C2)c2c(NC(=O)C4CCCCC4)ccc(=O)n2C3)cc1	-4.88%
O=C(Cc1ccc(F)cc1)N1CN=C(C2CCN(Cc3ccc(F)cc3)CC2)N1	-6.57%
O=C(c1ccc(F)cc1)N1CCN(c2cc(-c3ccc(F)cc3)[nH]n2)CC1	6.86%
O=C1[C@H]2CN(Cc3ccccc3F)C[C@H]2C(=O)N1CCN1CCc2ccccc2C1	4.45%
O=C1CCC2(C(=O)NCc3cccc(F)c3)CCC=C2N1C1CCCC1 (configuration not stated)	-14.6%
Cn1ccnc1CNCC1(COc2ccc(C(F)(F)F)cn2)C[C@@H](O)[C@@H](O)C1 (some centres not stated)	-2.65%
COc1ccc(C(=O)N2CCC3(CC2)N(c2ccccc2)C(=O)CS3(=O)=O)cc1F	12.3%
O=C(c1ccc(C(F)(F)F)cc1)N1CCCC(C(=O)N2CCC(c3nc4ccncc4[nH]3)C2)C1 (configuration not stated)	-6.6%
O=C(c1ccco1)N1CCC(O)(c2ccccc2)[C@H](N2CCCC2)C1 (some centres not stated)	-4.84%
O=C(C1CCCC1)N1CCc2nc(C3CC3)nc(-c3ccc(O)cc3)c2C1	-12.3%
CC1(CCCCc2ccccc2)COc2ccc(C(=O)N3CCNC(=O)C3)cc2N1 (configuration not stated)	10.4% [at 87.6 µM]
O=C(C[C@@H]1CCNC[C@@H]1Cc1cc(CC2CCCCC2)on1)NC1CCCCC1	8.24% [at 87.6 µM]
COc1cccc(-c2cc(C3CCN(C(=O)Nc4ccccc4C)CC3)[nH]n2)c1	5.76%

SMILES	activity change, negative = cytotoxicity
O=C(NCc1ccc(F)cc1)C1CCCN(c2ccnc3ccnn23)C1 (configuration not stated)	-16.2% [at 87.6 µM]
Cc1cccnc1CN1CCN(C(=O)Cn2nnnc2CN2CCCC2)CC1	-3.36%
Cc1cc(N2CCC3(CC2)CC(c2ccccc2)C(=O)N3C)ncn1 (configuration not stated)	6.83%
Cc1c(C(F)(F)F)nc(-c2ccc(CN3CCNCC3)cc2)[nH]c1=O	-0.179%
O=C(NC1CCCc2c1[nH]c1c(Cl)cccc21)c1ccco1 (configuration not stated)	-11.1%
CC(C)Oc1ccc(CN2CCCC(COc3ccccc3C(=O)N3CCCC3)C2)cc1 (configuration not stated)	-12.6%
CCOC(=O)C1CCN(C(=O)C2CCc3nnc(CN[S+](C)(=O)[O-])n32)CC1 (configuration not stated)	-2.85%
O=C1[C@@H]2C[C@@H](CN2Cc2ccc3ccccc3n2)Oc2ccccc2N1Cc1ccccc1	-2.59%
O=C(CCCc1c[nH]c2ccccc12)N1CCC2(CC1)CC(CCOCC1CC1)CCO2 (configuration not stated)	-6.02%
CN(C)C[C@@H]1CN(S(C)(=O)=O)C[C@H]1NC(=O)c1nn(C)c2ccccc12	-3.91%
Cc1ccc(C(=O)N2CCC(C(=O)N3CCC(c4nc5ncccc5[nH]4)CC3)C2)cc1 (configuration not stated)	0.717%
O=C(CCC1CCN(S(=O)(=O)c2ccccc2)CC1)NCCc1ccccc1	-3.02%
Cc1ccccc1N(C)C1CN(C(=O)OC(C)(C)C)C1	-2.58% [at 87.6 µM]
COc1ccc(CN2CC(Oc3ccc(F)c(F)c3)C2)cc1	6.04%
COc1ccccc1CN1Cc2cc(NC(=O)C3CCCC3)ccc2OC(C)C1=O (configuration not stated)	-3.41%
Cc1cccc(CN2CCCN(Cc3ccncc3)C(c3ccccc3)CC(=O)NCC2)c1 (configuration not stated)	-16.1%
COc1ccc(NC(=O)N[C@H]2[C@H](O)[C@@H](N3CCN(c4ccccc4)CC3)[C@@H]3OC[C@H]2O3)cc1	-6.88%
O[C@@H]1C[C@@H](c2nc(-c3ccc4c(c3)OCO4)no2)N(Cc2ccc(-c3ccccn3)cc2)C1	3.7%
O=C(NCc1ccccc1F)c1nc2cccnc2n(C2CC2)c1=O	-13.2% [at 87.6 µM]
